Experimental findings from PubChem BioAssay (NCI) are described below.

The panel holds about 83,000 compounds, 20% with a hit somewhere; the sample as a whole holds those more often.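 Growth was measured after 48 h exposure to one concentration of compound in 96-well plates. Values under 10 count as active.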 Unmarked numbers belong to inactive results. Active and inactive are the calls of the source.

Some test systems named below: HCT-15 colon; HT29 colon; SNB-75 CNS; SNB-19 CNS; U251 CNS; PC-3 prostate; UACC-62 melanoma; LOX IMVI melanoma; SK-MEL-28 melanoma; SK-MEL-5 melanoma.
What all share (assay): NCI-60 one-dose screen, 48 h (100 = growth as untreated, 0 = no growth, -100 = all killed)
Conditions in all cases: 10 µM unless noted

As for `CCCCOc1nc2ccc(Cl)cc2cc1/C=C/C(=O)/C=C/c1ccc(OC)cc1`, the growth in the test with HCT-15 colon was 91.5%; in the test with HT29 colon, 71.6%; in the test with SNB-75 CNS, 97.9%; in the test with SNB-19 CNS, 105%; with U251 CNS, 80.5%; in the test with PC-3 prostate, 88.9%. In addition, the growth in the test on UACC-62 melanoma is 78.9%; in the test with LOX IMVI melanoma, 71.5%; in the test on SK-MEL-28 melanoma it was 107%.

As for `CCn1c(C)nc([N+](=O)[O-])c1Sc1nc(N)nc2nc[nH]c12`, the growth was 40.7% in the test on HCT-15 colon; 29.3% with HT29 colon; 44.7% in the test on SNB-75 CNS; 95.1% with SNB-19 CNS; 55.1% in the test with U251 CNS; 52.7% with PC-3 prostate. The growth in the test on UACC-62 melanoma was 1.74% (active); in the test on LOX IMVI melanoma it was 7.51% (active); in the test with SK-MEL-28 melanoma, 81.3%.

Turning to `O=c1c2ccccc2[nH]n1Cc1ccc2c(c1)OCO2`, the growth with HCT-15 colon is 95.7%; in the test with HT29 colon, 104%; with SNB-75 CNS, 101%; in the test on SNB-19 CNS, 97%; in the test on U251 CNS, 96.2%; in the test with PC-3 prostate it was 88.1%. In addition, the growth is 100% in the test on UACC-62 melanoma, 111% in the test on LOX IMVI melanoma and 106% in the test on SK-MEL-28 melanoma.

In the case of `CCc1c(C)c2cc3c(c(C)c2oc1=O)OCC(=O)N3`, the growth in the test with HCT-15 colon was 67.2%; in the test on HT29 colon, 64.1%; with SNB-75 CNS it was 14.3%; with SNB-19 CNS it was 64.3%; in the test on U251 CNS, 62%; in the test on PC-3 prostate it was 80.4%. Besides, the growth with SK-MEL-5 melanoma was 81.1%; in the test on LOX IMVI melanoma it was 65.3%; in the test on SK-MEL-28 melanoma, 92.7%.

Turning to `COC(=O)c1oc2c(C(=O)/C=C/c3ccc(OC)cc3)c(OCCN3CCOCC3)ccc2c1C`, the growth in the test on HCT-15 colon is -57% (active); in the test with HT29 colon, -20.4% (active); in the test with SNB-75 CNS, -26.8% (active); with SNB-19 CNS it was -2.78% (active); in the test on U251 CNS, -81.7% (active); with PC-3 prostate it was 8.1% (active). Further, the results for the growth in the test with UACC-62 melanoma, with LOX IMVI melanoma and in the test on SK-MEL-28 melanoma were -0.039% (active), -85.3% (active) and 4.47% (active), respectively.

Take `Cc1cc2nc(-c3c(N)ncc(C#N)c3-c3ccc(Cl)cc3)[nH]c2cc1C`: the growth in the test with HCT-15 colon was 67.2%; in the test on HT29 colon, 29.8%; with SNB-75 CNS, 56.6%; with SNB-19 CNS, 84.7%; in the test with U251 CNS it was 18%; in the test with PC-3 prostate it was 53.5%. Moreover, the growth was 71.9% with SK-MEL-5 melanoma, 51.7% with LOX IMVI melanoma and 57.6% in the test on SK-MEL-28 melanoma.

As to `COc1cc(/C=C\c2cc(/C=C\c3ccc(O)c(OC)c3)n(C(=O)CNc3ccccc3OC)n2)ccc1O`, the growth with HCT-15 colon was 56.3%; in the test on HT29 colon, 109%; in the test on SNB-75 CNS, 61.6%; with SNB-19 CNS, 70.9%; in the test on U251 CNS it was 53.4%; in the test on PC-3 prostate, 64.2%. Besides, the growth in the test on UACC-62 melanoma was 79.1%; in the test with LOX IMVI melanoma, 40.2%; with SK-MEL-28 melanoma it was 70%.

On to `CCC1(C(N)=O)CC2C=CC1CC2` (centres undefined), for which the growth was 109% with HCT-15 colon; 106% with HT29 colon; 95.9% in the test on SNB-75 CNS; 90.2% in the test with SNB-19 CNS; 110% in the test on U251 CNS; 103% in the test on PC-3 prostate. The growth with UACC-62 melanoma is 104%; in the test with LOX IMVI melanoma, 96.2%; with SK-MEL-28 melanoma, 125%.

`Cc1ncc(CO)c(C(=O)O)c1O`: the growth is 105% in the test on HCT-15 colon; 89.1% with HT29 colon; 93.4% in the test on SNB-75 CNS; 107% with SNB-19 CNS; 98.8% in the test with U251 CNS; 88.5% in the test on PC-3 prostate. Besides, the growth is 103% in the test on SK-MEL-5 melanoma, 102% in the test on LOX IMVI melanoma and 102% with SK-MEL-28 melanoma.

For the compound `CCCC(=O)Oc1ccc(/C(=C(\C)c2ccc(Cl)cc2)c2ccc(OCCN(CC)CC)cc2)cc1`, the growth with HCT-15 colon is -79.9% (active); in the test with HT29 colon it was -50% (active); in the test on SNB-75 CNS, -48.1% (active); in the test with SNB-19 CNS, -38.1% (active); with U251 CNS it was -84.6% (active); with PC-3 prostate it was -15.4% (active). Besides, the figures for the growth in the test on UACC-62 melanoma, with LOX IMVI melanoma and in the test on SK-MEL-28 melanoma were -42.2% (active), -98% (active) and -69.8% (active), respectively.

`C=C1C(=O)O[C@H]2[C@H]1CC/C(COC(=O)n1ccnc1C)=C\CC[C@@]1(C)O[C@@H]21`: the growth with HCT-15 colon is 93.6%; in the test with HT29 colon, 95.4%; in the test with SNB-75 CNS, 93.2%; in the test on SNB-19 CNS it was 95.3%; in the test on U251 CNS it was 95.1%; in the test on PC-3 prostate, 97.2%. Also, the growth in the test on UACC-62 melanoma was 98.6%; in the test on LOX IMVI melanoma, 95%; in the test on SK-MEL-28 melanoma it was 100%.

As to `ClC1c2ccccc2CCc2ccccc21`, the growth in the test on HCT-15 colon was 88.2%; in the test with HT29 colon, 74.1%; with SNB-75 CNS, 81.6%; in the test on SNB-19 CNS, 111%; in the test on U251 CNS, 96.6%; with PC-3 prostate, 83.5%. The growth in the test on UACC-62 melanoma was 98.5%; in the test with LOX IMVI melanoma, 93.6%; with SK-MEL-28 melanoma, 112%.

Regarding `Cc1cccc(Cc2cnc(NC(=O)CCc3ccc(C)o3)s2)c1`, the growth was 7.47% (active) in the test on HCT-15 colon; 0.165% (active) with HT29 colon; 23.9% in the test with SNB-75 CNS; 23.1% in the test on SNB-19 CNS; 27.2% with U251 CNS; 21.9% with PC-3 prostate. The figures for the growth in the test on UACC-62 melanoma and in the test with LOX IMVI melanoma were 21.6% and 29.9%, respectively.

As to `Nc1nc(=S)ss1`, the growth in the test with HCT-15 colon is 91.8%; with HT29 colon, 105%; in the test with SNB-75 CNS it was 89.3%; in the test on SNB-19 CNS it was 103%; in the test on U251 CNS, 107%; in the test with PC-3 prostate, 90.7%. Besides, the growth in the test with UACC-62 melanoma was 95.4%; in the test with LOX IMVI melanoma, 103%; in the test with SK-MEL-28 melanoma, 113%.

Consider `Cc1cc(SCc2ccc(Cl)cc2Cl)nc(SCc2ccc(Cl)cc2Cl)n1`, for which the growth with HCT-15 colon was 93%; in the test on HT29 colon, 97.9%; with SNB-75 CNS, 96.1%; in the test on SNB-19 CNS it was 111%; with U251 CNS, 105%; in the test on PC-3 prostate it was 108%. In addition, the growth was 102% with UACC-62 melanoma, 99.5% in the test with LOX IMVI melanoma and 98.8% with SK-MEL-28 melanoma.
